JMJD2A Tudor = blocks the human JMJD2A Tudor domain; O75164; AlphaScreen JMJD2A-Tudor / H3K4me3 peptide binding; Potency, µM (series often up to 114 µM), usual class: inhibitors; 4.4% of 390,000 active; further: nearly all actives have a fitted effect of over 50% in size
G9a block = blocks human histone lysine methyltransferase G9a; Potency, µM (highest dose often 102 µM), actives largely listed as inhibitors; G9a H3K9 monomethylation, AlphaScreen, 2 h; 8.8% of 350,000 active; AID 504332; Q96KQ7; further: nearly all actives have a fitted effect of over 75% in size
Target sequence (Q96KQ7 913-1193 limits assumed): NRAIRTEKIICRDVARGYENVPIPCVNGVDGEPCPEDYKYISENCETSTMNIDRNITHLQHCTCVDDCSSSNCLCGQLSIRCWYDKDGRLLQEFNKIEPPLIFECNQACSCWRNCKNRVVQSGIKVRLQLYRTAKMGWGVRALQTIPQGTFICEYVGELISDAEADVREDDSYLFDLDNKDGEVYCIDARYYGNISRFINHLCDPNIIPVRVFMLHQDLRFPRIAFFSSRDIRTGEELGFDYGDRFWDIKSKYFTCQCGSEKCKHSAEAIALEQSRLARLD
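Methyltransferase reactions run at room temperature for 2 h (20 nM enzyme, 500 nM biotin-H3K9 peptide, 20 uM SAM) after a 15 min compound preincubation; product detected by AlphaScreen beads and anti-H3K9me1 antibody.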
BAZ2B inh = inhibitors of human BAZ2B bromodomain; AlphaScreen BAZ2B-H3K14Ac peptide displacement; Potency, µM (doses to about 114 µM), actives largely listed as inhibitors; 4.4% of 360,000 active; further: nearly all actives have a fitted effect of over 60% in size
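In this displacement format the biotinylated H3(5-23) peptide acetylated at Lys14 serves as ligand at 50 nM, with BAZ2B at 50 nM in PBS pH 7.4 containing 0.01% Tween-20. Donor and acceptor beads are 10 ug/mL final.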
HP1b chromo inh = blocks HP1-beta chromodomain binding to methylated histone tails. P83916. AlphaScreen HP1-beta / biotin-H3K9me3 peptide binding. Potency, µM (series often up to 114 µM), hits mostly inhibitors. 0.56% of 390,000 active. AID 540317; further: nearly all actives have a fitted effect of over 70% in size
Target sequence (P83916 whole entry, looked up): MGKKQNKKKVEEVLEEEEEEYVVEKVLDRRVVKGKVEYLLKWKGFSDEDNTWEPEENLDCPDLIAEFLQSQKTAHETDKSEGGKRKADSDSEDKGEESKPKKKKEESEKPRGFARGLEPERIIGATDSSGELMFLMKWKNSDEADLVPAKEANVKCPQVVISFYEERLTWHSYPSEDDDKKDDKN
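Compound inhibition of the preformed complex between 50 nM HP1-beta and 50 nM biotinylated H3K9me3 peptide was read by AlphaScreen. Buffer was PBS pH 7.4 with 0.01% Tween-20. Incubations ran 30 min at room temperature, with 10 ug/mL donor/acceptor beads.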
Sfp inh = Sfp phosphopantetheinyl transferase inhibition | Q9F4F7 | Biochemical Sfp PPTase activity, qHTS | Potency, µM, usual class: inhibitors | 3.5% of 310,000 active | AID 1490;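 further: the enzyme is Sfp with the accession as filed and its product quenches rhodamine fluorescence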
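Buffer: 50 mM Hepes-Na pH 7.6, 10 mM MgCl2, 0.01% Nonidet P-40, 0.01% BSA. Enzyme 15 nM, pre-exposed to compound 15 min; substrates then added and fluorescence change tracked over 30 min.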
Each line names hits and unclear results; the compound was inactive in the other large screens; ! = not active in a repeat. Compounds with a hit are over-represented: about 12% of the library has one in this group of screens. The call rests on the fitted dose curve; in most records, active means well fitted curve in the direction sought with a large enough effect; inconclusive means small, poorly fitted or top-dose-only effect, or another doubt; inactive means no such curve, though single readings can be large; an effect the other way counts as inactive or inconclusive.

COc1cc2cc[n+]3cc4c(OC)c(OC)ccc4cc3c2cc1OC	none (no result: JMJD2A Tudor, BAZ2B inh, HP1b chromo inh)
Cn1ccnc1SCC(=O)Nc1cccc2ccccc12	none
COc1ccc(Br)cc1CNC(=O)c1cc2ccccn2n1	none (no result: Sfp inh)
CN(C)S(=O)(=O)N1CCN(C(=O)c2ccc3c(c2)OCO3)CC1	none
CC(=O)C1=C(NC(=O)c2ccccc2F)C[C@@H]2[C@H]1C2(C)C	G9a block 56.2µM
O=C(Nc1ccc2nccnc2c1)N1CCCCCC1	none (no result: G9a block, BAZ2B inh, Sfp inh)
Cc1cc(C)cc(OCC(=O)OCC(=O)N2CCc3ccccc32)c1	none (no result: Sfp inh)
COc1cccc(CN2CCC(C(=O)Nc3ccc(-c4cccc(C)c4)cc3)CC2)c1O	JMJD2A Tudor inconclusive, G9a block 20µM, BAZ2B inh inconclusive, Sfp inh inconclusive
CNC(=O)c1cc2n(n1)CCCN(Cc1ccc(F)cc1)C2=O	none (no result: Sfp inh)
CCCN1C(=O)/C(=C/c2ccc(N3CCCC3)c(C)c2)NC1=S	JMJD2A Tudor 35µM, BAZ2B inh 35µM, HP1b chromo inh inconclusive
CC(=O)c1cccc(NC(=S)NCCC2=CCCCC2)c1	none
CCN(CC)CCCC(C)NC(=O)c1cccc(S(=O)(=O)N2CCc3ccccc32)c1 (centres undefined)	G9a block 45µM
CC(C)(C)C(=O)CSc1ncccn1	JMJD2A Tudor inconclusive, G9a block inconclusive, BAZ2B inh inconclusive, Sfp inh 45µM
Cc1ccc(Cl)cc1N1CCN(C(=O)Cc2c(C(=O)O)c(C)cn2C)CC1	BAZ2B inh inconclusive (no result: Sfp inh)
Cc1ccccc1OCC(=O)Nc1ccccc1C(=O)NC1CC1	G9a block inconclusive (no result: Sfp inh)
Cc1ccc(S(=O)(=O)c2nc(-c3cccs3)oc2SCC(N)=O)cc1	G9a block inconclusive
COc1cc2nc(CN3CCC(Cc4ccccc4)CC3)[nH]c(=O)c2cc1OC	none
CCn1c2ccccc2c2nnc(SCc3ccc(C(=O)OC)o3)nc21	G9a block inconclusive, Sfp inh 32µM
CCC(CO)(CO)N(CC(=O)Nc1ccc(OC)cc1)CC(=O)Nc1ccc(OC)cc1	G9a block inconclusive
CCOC(=O)c1c(NC(=S)NCC2CCCO2)sc(C)c1C (centres undefined)	JMJD2A Tudor inconclusive, G9a block 4.5µM, HP1b chromo inh inconclusive, Sfp inh 22µM (no result: BAZ2B inh)
Cc1cc(NN)nc2ccc(Cl)cc12	JMJD2A Tudor inconclusive, G9a block 14.1µM, Sfp inh 11.2µM
COc1ccc(NS(=O)(=O)c2cccc3ccccc23)cc1	none (no result: G9a block, BAZ2B inh, Sfp inh)
O=C(O)c1ccc(Nc2nc(-c3cccnc3)nc3ccccc23)cc1	G9a block 56µM (no result: JMJD2A Tudor, HP1b chromo inh)
O=C(N/N=C/c1c(O)ccc2ccccc12)Nc1ccccc1	none (no result: G9a block, BAZ2B inh, Sfp inh)
COc1ccc(OC)c(C(=O)c2ccc([N+](=O)[O-])cc2)c1	JMJD2A Tudor 89.1µM (no result: G9a block, BAZ2B inh, Sfp inh)
CN1CCc2nc(SCC(=O)Nc3ccc(OC(F)(F)F)cc3)c(C#N)c(-c3cccs3)c2C1	JMJD2A Tudor inconclusive, Sfp inh 50µM
Cc1sc(NC(=O)CCl)c(C(=O)c2ccccc2)c1C	JMJD2A Tudor 20µM, G9a block inconclusive, BAZ2B inh inconclusive, HP1b chromo inh inconclusive, Sfp inh 22.4µM
O=C(Nc1cccc(F)c1)N1CC2(CCN(C(=O)c3cccc(F)c3)CC2)C1	none (no result: JMJD2A Tudor, BAZ2B inh, HP1b chromo inh)
COc1ncc2ncc(=O)n(CCc3ccccc3)c2n1	none (no result: JMJD2A Tudor, BAZ2B inh, HP1b chromo inh)
O=C(NCCCn1ccnc1)c1ccc2nccnc2c1	BAZ2B inh 50.1µM (no result: G9a block)
O=S(=O)(c1ccc(NC(=S)NN=C(Cc2ccccc2)Cc2ccccc2)cc1)N1CCOCC1	BAZ2B inh 50µM, Sfp inh inconclusive (no result: G9a block)
NC(=O)NCCC[C@H](N)C(=O)O	none (no result: JMJD2A Tudor, G9a block, BAZ2B inh, HP1b chromo inh)
c1ccc(N2CCN(c3nc(-c4ccccn4)nc4ccccc34)CC2)cc1	JMJD2A Tudor inconclusive, G9a block inconclusive, BAZ2B inh 1.8µM, HP1b chromo inh inconclusive
Cc1ccc(/C=C2\C(=N)N3N=C(CC(=O)N4CCCCC4)SC3=NC2=O)cc1	none
COc1cc(OC)cc(C(=O)Nc2ccc(S(=O)(=O)Nc3cnc4ccccc4n3)cc2)c1	none (no result: G9a block, BAZ2B inh, Sfp inh)
COc1ccc(Br)cc1C1CC(=O)N2CN(Cc3ccccc3)CSC2=C1C#N (centres undefined)	JMJD2A Tudor inconclusive, G9a block 1.4µM, Sfp inh 2.2µM
COc1ccc(OCC(=O)N/N=C/c2ccc(N(C)C)cc2)cc1	G9a block 45µM, BAZ2B inh inconclusive
O=C(Nc1cccc(C(F)(F)F)c1)c1cccc(NS(=O)(=O)c2ccc(Br)c(C(=O)O)c2)c1	G9a block inconclusive
CCOC(=O)N1CCC(NC(=O)c2ccc3c(c2)N(Cc2ccc(Cl)cc2)C(=O)c2ccccc2S3=O)CC1 (centres undefined)	none (no result: Sfp inh)
O=C(O)c1cccc(S(=O)(=O)NCCc2ccccc2)c1	none
O=S(=O)(NCc1ccco1)c1ccc2ccccc2c1	BAZ2B inh inconclusive
COc1ccc(N2CC(NC(=O)C3CCCCC3)CC2=O)cc1OC (centres undefined)	G9a block inconclusive (no result: Sfp inh)
COc1cccc(NC(=O)c2nc(S(C)(=O)=O)ncc2Cl)c1	G9a block 35.5µM, Sfp inh inconclusive

From PubChem
